In ChEMBL document CHEMBL3988442, “University of Dundee, Small-Polar-MMV Screening Library” (2021):
Screen size: about 48,000 compounds; about 13,000 (27%) showed an effect of 50% or more. The list shows a part of the results.

Each molecule was assayed on Wolbachia pipientis (assay: Anti-Wolbachia Cell-Based Screen). Details: 5 µM.
Type: functional
Parameters: scale not given: in the data most compounds retested in dose-response had high values

Compound | Percent Effect [%]
CC(=O)c1ccc(-n2ccc3nc(N4CCCC4)ncc3c2=O)cc1 | -1.476
COC[C@@]12CC[C@@H](N3CCOCC3)C[C@H]1CCN(c1ncccc1Cl)C2 | 19.13
CN(CC(=O)N1CC(C)(C)[C@](O)(C2CC2)C1)Cc1cccnc1 | -2.465
CC(C)CC(=O)N1CCC2(CC1)OC(C(N)=O)Cn1ccnc12.O=C(O)C(F)(F)F (centres undefined) | 113.8
Cn1ncnc1-c1ccnc(NCCCc2ccncc2)n1 | -3.782
Cn1ccnc1CC1CCCN(C(=O)Nc2cccn(C)c2=O)C1 (centres undefined) | -3.094
CC(C)CSCCN1CCN(S(C)(=O)=O)CC1 | 87.34
Cc1cccc(O[C@H]2COCCN(Cc3sc(C)nc3C)C2)n1 | 12.2
CN(C)C(=O)C1CCN(Cn2ccc(-c3ccc(F)cc3)n2)CC1 | -0.7457
CSCC[C@@H](CO)Nc1ccc(-c2nc(C3CC3)no2)cn1 | -21.62
CC(=O)Nc1cccc2c1ccn2CC(=O)Nc1nc[nH]n1 | 99.64
CCc1ncnc2c1CCN(Cc1ccc(OC)cc1)CC2.O=C(O)C(F)(F)F | -14.19
CCCc1nnsc1C(=O)NCC1CCN(C(=O)c2ccncc2)CC1 | 2.794
Cc1csc(CNCC2CCCN(C(=O)OC(C)(C)C)C2)n1 (centres undefined) | 11.13
Cc1ncc2c(n1)CN(CC(=O)Nc1cccnc1)CC2 | 115.5
CCOCC(=O)N1CCC2(CC1)CN(Cc1cccnc1)C(=O)CO2 | 106.9
CCCN(Cc1ccc(S(=O)(=O)NC)cc1)Cc1ccccc1OC | 2.153
CCc1nc2c(N3CCC4(CC3)CC(=O)N(CC)C4)ncnc2o1 | -6.459
CS(=O)(=O)N[C@@H]1CCO[C@]2(CCN(CC3CCOCC3)C2)C1.O=C(O)C(F)(F)F | -3.641
Cc1ccc(N2CCCN(C(=O)CC3CCCO3)CC2)nn1 (centres undefined) | 4.405
CC(C)c1nnc(CNc2nc(-c3cccnc3)nc3c2CCC3)n1C | 6.162
N#CC(NC(=O)CCC1CCC1)c1cnn(-c2ccccc2)c1 (centres undefined) | 1.369
CC(=O)N1CCOC2(CCN(C(=O)c3cnoc3C)CC2)C1 | 6.241
COc1ccccc1CCNC(=O)N(C)C(C)CS(C)(=O)=O (centres undefined) | -10.73
CN(C)C(=O)NCc1cc2n(n1)CCCN(C[C@H]1[C@@H]3CNC[C@@H]31)C2 | -16.67

Compound | Percent Effect [%]
CC1CCN(C)c2ccccc2N1C(=O)c1ccc(=O)n(C)c1 (centres undefined) | -5.744
Cc1cc(C(=O)N2CCN(C(=O)CCC3CCCCC3)CC2)n(C)n1 | -12.7
CCc1nccn1CCCn1ccnc1-c1[nH]cnc1C | 10.91
COc1ccc2nnc(CCCC(=O)NCCC3=CCCCC3)n2n1 | 8.382
Cc1cnn(CC2CCCCN2C(=O)c2nccnc2N)c1 (centres undefined) | 123.3
Cn1cc(CC2CCN(C(=O)NCCCc3ccc(O)cc3)C2)cn1 (centres undefined) | 109.7
Cc1nc(C2CCCN2C(=O)COCc2ccccc2)no1 (centres undefined) | 102.7
Cn1c(=O)[nH]c(=O)c2cc(C(=O)N3CCCC3C3CCCC3)cnc21 (centres undefined) | 9.231
O=C(NCc1ccccn1)[C@@]12CCO[C@@H]1CCN(c1ncccn1)C2 | 99.07
COCCNc1nc2c(c(NCC3CCOC3)n1)CCNCC2 (centres undefined) | 0.8355
C=Cc1cccc(CN2C[C@@H](CN(C)CC)[C@@H](CO)C2)c1 | -5.546
CC1CN(C(=O)CN(Cc2ccccc2Cl)C2CCCC2)CCO1 (centres undefined) | 167.1
CCn1ccc(C(=O)N2CCCN(Cc3ccccc3F)CC2)cc1=O | -3.557
CC(C)(CO)CCCNC(=O)N1CCc2c(F)ccc(F)c2C1 | 36.67
CCc1nnc2n1CCN(Cc1ccc3c(c1)OCCO3)C2 | 1.979
CNC(=O)[C@H]1CC[C@@H]2[C@@H](CCN2C(=O)N(C)C)O1 | -9.576
CC(C)Oc1cccc(CC(=O)N(CC(N)=O)C2CCCC2)c1 | -6.842
CC[C@@H](CO)Nc1nccc(-c2cnc3sc(C)cn3c2=O)n1 | 82.9
Cc1ccc(C(=O)NS(=O)(=O)c2ccc3c(c2)OCCCO3)o1 | -8.261
Cn1c(CN2CCOCC2)nnc1C1CCCN(C(=O)CCC2CC2)C1 (centres undefined) | 24.17
COCCN1CCC(CNC(=O)C2(c3ccc(F)cc3)CCC2)CC1 | 107
O=C(CNCCn1cccn1)NCC1(c2ccccc2)CC1 | -4.744
COc1ccc(-c2nc(CSC3CCCCNC3=O)co2)cc1 (centres undefined) | -25.49
COCC1CN(CCOc2ccc(Cl)cc2)Cc2c1cnn2C.O=C(O)C(F)(F)F.O=C(O)C(F)(F)F (centres undefined) | 128.1
O=C(C1CCCCN1Cc1nc(-c2ccco2)no1)N1CCCC1 (centres undefined) | -6.382

Compound | Percent Effect [%]
COCCN1C(=O)CC[C@@H]2[C@H]1CCN2Cc1ccc(C)s1.O=C(O)C(F)(F)F | 3.422
COc1ccc(CCNC(=O)NC2CC(=O)N(c3ccccc3)C2)cc1 (centres undefined) | 13.52
COc1ccc(C(CNS(=O)(=O)c2cn(C)nc2C)N2CCCC2)cc1.Cl (centres undefined) | 105.6
CS(=O)(=O)CCN1CCC(=Cc2ccccc2)CC1 | 3.303
O=C(N[C@@H]1CN(Cc2ccoc2)[C@@H]2CCCO[C@@H]21)C1CC1.O=C(O)C(F)(F)F | 105.3
Cc1noc(C)c1CN(C)c1nc(C2CCCC2)nc2c1cnn2C | 118.2
NC(=O)c1ccc(N2CCN(Cc3c(Cl)cncc3Cl)CC2)nc1 | -3.438
CCc1nsc(NC2CCCn3nc(COC)nc32)n1 (centres undefined) | -2.766
O=C(Cc1cc2c(cc1Cl)OCCO2)N1CC[C@H](CO)[C@H](O)C1 | 7.536
CC(C)(N)c1cn([C@@H]2c3ccccc3C3(CCNCC3)[C@H]2O)nn1 | -37.53
CN1CC(=O)N(c2ccsc2)CC12CCN(S(C)(=O)=O)C2.O=C(O)C(F)(F)F (centres undefined) | -22.3
CCc1nc(C2CCCN2c2ncc(C(N)=O)cc2Cl)no1 (centres undefined) | -14.14
CC(c1cccc(-c2ncccc2C#N)c1)N(C)C (centres undefined) | 104.1
COCCOCCC(=O)N1CCC(c2ccccc2C)C1 (centres undefined) | -9.058
CN(C)CCOCC1CN(C(=O)c2ccnnc2)Cc2ccnn2C1.O=C(O)C(F)(F)F.O=C(O)C(F)(F)F (centres undefined) | 5.316
CN1CCN(C2CCN(C(C(N)=O)c3ccccc3)CC2)C1=O (centres undefined) | -3.145
CN(C)CC1CSCCCN1S(=O)(=O)Cc1cccc(F)c1 (centres undefined) | 24.8
O=C(NC1CCN(c2ccccc2OC(F)F)C1)c1c[nH]nn1 (centres undefined) | 107.7
CC(C)(C)c1ccn(C2(C(=O)O)CCN(c3ccncc3F)CC2)n1 | 0.05232
Cc1cc(C(=O)Nc2ccc(CN3CCOCC3)cn2)n(C)n1 | -8.587
Cc1nc(-c2ccsc2)ccc1C(=O)NCCC1CCCO1 (centres undefined) | -16.18
O=C(Cc1ccco1)N1C[C@H]2CCC[C@@]2(COCc2cccnc2)C1 | -4.256
CCOC(=O)C1CCN(C(=O)CN2CCCC2Cc2ccccc2)CC1 (centres undefined) | -0.766
CCc1cnc(C)nc1NCCN1CCOCC1 | -2.451
COc1cccc(OCC2CCCN(C(=O)CCn3ccnc3)C2)c1 (centres undefined) | -97.21

Compound | Percent Effect [%]
Cn1cc(C2=NOC(C(=O)NC3(c4cccc(F)c4)CCCC3)C2)cn1 (centres undefined) | 105.1
O=C(O)C(F)(F)F.O=C(O)C(F)(F)F.c1cc2nc(C3CCN(CC4CC4)CC3)nn2cc1N1CCCC1 | -8.773
CCc1nn(C)c(Cl)c1CN1CCCC2(C1)CN(C)C(=O)O2 (centres undefined) | 101.8
O=C(NCc1cccs1)[C@H]1CC[C@@H]2[C@@H](CCN2Cc2ccoc2)O1.O=C(O)C(F)(F)F | 94.68
CN(C)S(=O)(=O)N1C[C@@H]2CC[C@H](C1)N(Cc1ccc3c(c1)OCCO3)C2 | 2.095
Cc1cc(C(=O)NC2(c3cccc(F)c3)CCOCC2)no1 | -27.95
Cl.O=S(=O)(c1ccc(Cl)cc1)N1CCc2nc(C3CCNCC3)ncc2C1 | 112
O=C(c1ccc(-n2cncn2)cc1)N1CCN(c2cnccn2)CC1 | -5.785
CC(O)CN1CCN(C(=O)c2cn(-c3ccccc3Cl)nn2)CC1 (centres undefined) | 5.18
CN(C)CCN1CCN(C)c2nc(-c3ccccc3)ncc2C1=O | 101.9
O=C(c1ccc2c(c1)OCO2)N1CCC(Nc2cccnn2)CC1 | 90.41
CCCn1cc(C(=O)NC2CCN(CC(=O)NC3CC3)CC2)c(C)n1 | -20.41
O=C(NC1CCC1)[C@H]1C[C@@H]2CN(S(=O)(=O)c3ccccc3)C[C@H]1O2 | 5.233
COCc1nc(C(=O)NS(=O)(=O)c2ccc(C)s2)cs1 | -3.012
Cn1nc(C2CCCN2)c2c(C(=O)NC3CC3)cc(C3CC3)nc21 (centres undefined) | 135.7
Cn1c(CN2CCCCCC2)cc(=O)c(O)c1CN1CCCC1 | 177.4
COCC(O)CN1CC(C)(C)CN(C(=O)CCc2ccccc2)CC1=O (centres undefined) | 110.7
CN1CCC(N(Cc2ccccc2)C(=O)c2ccn3cncc3c2)CC1 | -5.801
CN(C)S(=O)(=O)NCc1cccnc1Oc1ccc(F)c(F)c1 | -7.83
CCC(CC)CN1C[C@@H]2OCCN(Cc3cnn(C)c3)[C@@H]2C1 | -7.114
CC(NC(=O)c1coc(COc2cccc(F)c2)n1)c1nnc(N)s1 (centres undefined) | -13.23
CN(C)C(=O)N[C@@H]1CN(Cc2ccc3c(c2)OCO3)[C@@H]2CCCO[C@@H]21.O=C(O)C(F)(F)F | -22.69
O=C1COC2(CCN(Cc3ccccn3)CC2)CN1CC1CC1 | 3.205
CC(C)C(Sc1nnc(C2CC2)n1C1CC1)C(=O)NCc1cccnc1 (centres undefined) | 2.12
